Experimental data: the supplement of paper PMC3334620
In all, about 33,000 sequences were measured (“E-score (-0.5 to 0.5)”: median about -0.011, highest 2% from about 0.28 on). The full list was thinned out, with the highest values kept by preference.

Each sequence was assayed against T1, Gcr1 (UniProt P07261) (assay: PBM E-score (8-mer binding enrichment) (E-score (-0.5 to 0.5)); higher = stronger / more preferred TF binding). Details: protein concentration: 100 nM; construct: GST-full length.
T1 sequence: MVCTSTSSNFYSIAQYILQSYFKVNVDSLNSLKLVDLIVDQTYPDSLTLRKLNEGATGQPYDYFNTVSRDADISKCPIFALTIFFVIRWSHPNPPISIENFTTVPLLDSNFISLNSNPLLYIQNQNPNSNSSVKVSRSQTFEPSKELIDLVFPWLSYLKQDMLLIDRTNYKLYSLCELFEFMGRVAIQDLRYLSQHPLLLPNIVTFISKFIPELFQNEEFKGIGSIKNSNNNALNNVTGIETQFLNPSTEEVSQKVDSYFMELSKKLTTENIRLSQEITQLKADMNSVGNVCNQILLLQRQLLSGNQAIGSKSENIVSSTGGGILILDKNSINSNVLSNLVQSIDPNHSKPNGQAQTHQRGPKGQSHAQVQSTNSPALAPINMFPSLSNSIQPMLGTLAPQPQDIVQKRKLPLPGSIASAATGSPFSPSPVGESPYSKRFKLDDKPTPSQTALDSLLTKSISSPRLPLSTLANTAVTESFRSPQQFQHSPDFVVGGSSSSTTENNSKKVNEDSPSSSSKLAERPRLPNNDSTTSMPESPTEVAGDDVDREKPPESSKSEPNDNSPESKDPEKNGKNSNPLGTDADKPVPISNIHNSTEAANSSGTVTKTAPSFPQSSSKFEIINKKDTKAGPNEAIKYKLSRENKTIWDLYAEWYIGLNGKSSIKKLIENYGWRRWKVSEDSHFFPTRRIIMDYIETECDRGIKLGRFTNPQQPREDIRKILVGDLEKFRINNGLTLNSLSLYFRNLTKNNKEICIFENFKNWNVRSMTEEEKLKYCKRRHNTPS
In short: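 Bound GST-tagged yeast transcription factors, applied at about 100-200 nM to double-stranded universal all-10-mer Agilent arrays, were detected with fluorescent anti-GST. Scans were normalised with masliner. A modified Wilcoxon-Mann-Whitney statistic, the E-score, was assigned to each ungapped eight-base word pooled with its reverse complement by the Universal PBM Analysis Suite.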

Sequence | PBM E-score
GCTGCCAC | 0.301
AGTGGTGC | 0.305
AGCACCTA | 0.241
ATTGCGGG | -0.0146
GGTATTCA | 0.0919
AGTGCTCC | -0.116
CAATCGAG | 0.00485
AAAGGACG | 0.025
AAGGCGCC | 0.258
AGCACGCT | -0.123
CGCATCTC | 0.0271
AGTGGTAA | -0.099
GCAGCTGA | 0.336
AATCCAGA | 0.259
CATTGAAC | 0.0331
AATTAGGT | 0.0846
AAATCCAT | 0.129
ACGTAGCA | -0.079
AGGATTCG | 0.126
GCCTACTA | 0.00583
ACAGATAG | -0.00305
ACTGGTCC | -0.314

Sequence | PBM E-score
GCAGCCAA | 0.395
ACGGTATC | -0.0774
ACGCGCAT | -0.0657
CCCGGACG | -0.0526
CGATGGGC | -0.0735
AGTGGAAT | 0.39
AGACGCCA | 0.283
AGGAATCC | 0.459
CAGCCCTC | -0.0883
ACACGAAG | 0.238
CGGGTTCC | 0.411
CGGGAGAC | 0.036
AGATTCCT | 0.399
CAGGAATA | 0.134
AATACAGA | -0.0124
CGGGCGTC | 0.307
ATCCTTAC | 0.0414
TCCCTACA | 0.00308
GATGCCGC | 0.267
GCGGCGGA | 0.0513
GAGTCCCC | -0.0421
ACGCTGCA | 0.0243

Sequence | PBM E-score
CCCCACAA | 0.305
CTGGCGTC | 0.279
GTCCACGA | -0.0295
AACTACTA | 0.288
GACTTCCA | 0.319
ACCGGATC | 0.0302
TAGAACCA | 0.0906
CGGACGCA | 0.0459
GAAGACGA | 0.198
CTTCCTAC | 0.18
CTCGCGCC | -0.166
AAAATAGC | 0.272
CACCACTA | 0.298
CACCACTG | 0.167
CTGGCGGC | 0.265
TGGATAAA | 0.11
GGGCCTAC | -0.25
CAGCTGGG | -0.0114
TGGAGCCA | 0.205
ACTCGCCG | -0.00848
TAATTGAA | 0.228
ATACTATA | -0.0912

Sequence | PBM E-score
AGGGAAGC | 0.281
AACTCGGA | 0.0328
CTGGCACA | -0.0796
CGCTTCTA | 0.259
AGGCCAGG | -0.25
CGCAGCTA | 0.34
ACAGTCCA | -0.304
CGCCGACG | 0.0121
TCACTGGA | 0.219
CAGCAACG | 0.0545
ATAGTAAG | -0.0276
CACGGAGC | 0.101
AGGTTCCG | 0.205
AGACGGAG | -0.0738
ATGGCGTC | 0.319
CGAGACAG | -0.0925
AGCGTCCT | 0.426
AGGCGTGA | -0.191
ATGGAATA | 0.0994
ACAAGCCA | -0.275
GCGGGAGA | -0.277
ACAAGAAA | 0.155

Sequence | PBM E-score
AGCGTCAC | -0.078
ACAGCCAC | -0.00306
ACGGCTTC | 0.238
ACGCCCGC | 0.105
CCGGAAGG | 0.0607
CGTGGAAA | 0.0989
AATTCCTA | 0.0723
GCGCCCAA | 0.18
CGTGCTGA | -0.14
AGGATCCG | 0.0808
AGCCTTGA | -0.273
AATCTGGC | 0.0826
CGTGGTGA | -0.09
AGGTATCA | 0.0276
CAGCTGTC | -0.0336
TGACGCCA | -0.0776
GTGGGAGA | 0.0205
CGCGTTAA | -0.167
AGGAGCCC | 0.294
ACTAGCGG | -0.0781
GCACGCCC | -0.122
ACTGCACC | 0.014
